Screens deposited in PubChem BioAssay by several laboratories.
The list is not random: actives were taken first. Their share in the collection is about 2.4%.
PREPL inhibitor – human PREPL enzyme inhibition | Q4J6C6 | recombinant PREPL, fluorescence polarization activity-based probe | 320,000 tested, 0.68% active | AID 2751 | inhibition, % at 5.96 µM; in the data active means inhibition above about 43%;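 further: 0% = enzyme with DMSO and 100% = wells lacking enzyme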
PP5 inh – blocks human protein phosphatase 5 activity; purified PP5c, OMFP substrate fluorescence; inhibition, % at 6.7 µM; 320,000 tested, 0.18% active; AID 1987;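 active means inhibition above the campaign's mean inhibition across all tested compounds plus 3 SD, cut at about 9.5% in these data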;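 further: 0% = DMSO only and 100% = 100 µM cantharidin control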
Rpn11 inh – inhibitors of human proteasome Rpn11; human 26S proteasome, Ub4-pepOG fluorescence polarization; 20S core pre-blocked with epoxomicin; O00487; inhibition, % at 20 µM; 360,000 tested, 0.59% active;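 active means inhibition at 20 µM, scaled to each plate's controls, above about 33%, limit read from the data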
Target sequence (O00487 whole entry, looked up): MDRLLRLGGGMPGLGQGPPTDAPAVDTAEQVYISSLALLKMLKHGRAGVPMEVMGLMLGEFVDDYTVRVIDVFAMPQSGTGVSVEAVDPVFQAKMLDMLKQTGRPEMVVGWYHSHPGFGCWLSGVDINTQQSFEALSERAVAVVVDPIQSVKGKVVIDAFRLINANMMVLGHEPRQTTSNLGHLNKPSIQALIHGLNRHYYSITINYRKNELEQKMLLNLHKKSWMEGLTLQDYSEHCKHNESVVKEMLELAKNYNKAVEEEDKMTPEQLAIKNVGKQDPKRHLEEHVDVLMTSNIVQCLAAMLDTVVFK
NadD block – NadD (S. aureus) enzyme inhibition | purified NadD enzyme, colorimetric absorbance read-out | inhibition, % at 20 µM | 360,000 tested, 0.78% active | AID 602399; in the data active means inhibition above about 26%
PP1 inh – blocks human PP1-alpha phosphatase, a PP5 counter-screen; purified PP1alpha, OMFP fluorescence; 320,000 tested, 0.9% active; inhibition, % at 6.7 µM; AID 2235;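 active means inhibition above the mean inhibition of all tested compounds plus 3 SD, computed separately for each screening campaign, cut at about 15% in these data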
Target sequence (P62136 whole entry, looked up): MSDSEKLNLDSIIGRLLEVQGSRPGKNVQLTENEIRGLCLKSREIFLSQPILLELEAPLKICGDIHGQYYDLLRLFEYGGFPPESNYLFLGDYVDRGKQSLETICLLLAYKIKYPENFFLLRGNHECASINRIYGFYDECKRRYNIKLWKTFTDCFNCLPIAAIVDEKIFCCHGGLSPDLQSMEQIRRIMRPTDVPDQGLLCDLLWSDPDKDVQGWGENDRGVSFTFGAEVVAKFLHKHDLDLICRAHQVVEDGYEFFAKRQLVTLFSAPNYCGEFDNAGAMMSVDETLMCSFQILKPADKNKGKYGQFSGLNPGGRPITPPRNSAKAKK
PP1 inh confirm – human PP1 phosphatase inhibition, confirmation; purified PP1alpha, OMFP substrate fluorescence; AID 2358; inhibition, % at 6.7 µM; 1,900 tested, 52% active; shares compounds with PP1 inh;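 active means mean PP1 inhibition above a set limit taken from the earlier primary screen, cut at about 15% in these data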
PP5 inh counter – counter-screen for PP1 inhibitors: human PP5 phosphatase inhibition | shares compounds with PP1 inh | purified PP5c, OMFP fluorescence | inhibition, % at 6.7 µM | 1,900 tested, 4% active;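 active means mean PP5 inhibition over triplicate wells above about 9.5% taken from the earlier PP1 screen, limit read from the data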
The depositor's hits bear a star; x = no result given.

SMILES | PREPL inhibitor | PP5 inh | Rpn11 inh | NadD block | PP1 inh | PP1 inh confirm | PP5 inh counter
Cc1ccc(C)c(NC(=O)CN2C(=O)C3CC=CCC3C2=O)c1 (centres undefined) | x | x | -3 | -8 | x | x | x
COc1cc([N+](=O)[O-])cc(/C=N/NC(=O)C(C)Nc2ccccc2C)c1O (centres undefined) | 7 | 3 | -7 | 5 | 22* | 15 | -6
O=C(Cn1c(=O)[nH]c2ccccc2c1=O)N1CCN(c2cccc(Cl)c2)CC1 | 0 | 0 | -2 | -1 | 8 | x | x
COc1cc2c(CCNC(C)=O)c[nH]c2cc1Cl | 32 | 1 | -4 | -4 | 5 | x | x
Cc1cc(C)n2nc(SC(C)C(=O)N3CC(C)OC(C)C3)nc2n1 (centres undefined) | -2 | x | 1 | 3 | x | x | x
N=C1/C(=C\c2coc3ccccc3c2=O)C(=O)N=C2SC(c3ccncc3)=NN12 | -13 | -3 | x | 17 | 34* | 39* | -8
COc1cccc(C2C(C(=O)c3ccc(C)o3)=C(O)C(=O)N2c2cc(C)on2)c1 (centres undefined) | 2 | 0 | -2 | 5 | 3 | x | x
Cc1ccc(-n2ncc3c(NNC(=O)Cc4ccccc4)ncnc32)cc1 | 0 | 1 | -5 | -6 | -1 | x | x
C#CCOCCOCCOCCNc1nc(N2CCN(C(=O)[C@H](CCC(=O)O)n3cc(C(N)Cc4ccc(O)cc4)nn3)CC2)nc(N2CCN(C(=O)[C@H](Cc3cc4ccccc4[nH]3)n3cc(C(N)[C@H](C)CC)nn3)CC2)n1 (some centres undefined) | 41 | 1 | -28 | 6 | 1 | x | x
CCCC[C@@H]1Cc2[nH][nH]c(=O)c2[C@@H](c2ccc(Cl)cc2)O1 | x | x | x | -4 | x | x | x
CCOC(=O)C1CCCN(c2nc3ccccc3nc2C(C#N)C(=O)OCC)C1 (centres undefined) | -6 | 4 | -1 | -6 | 21* | 1 | 1
COc1cccc(NC(=O)Cn2nnc(C(=O)Nc3cc(Cl)ccc3OC)c2N)c1 | -15 | 0 | 6 | 7 | 18* | 19* | -2
CCOc1ccccc1C(=O)NCC(=O)NCC(c1ccc(OC)cc1)N1CCOCC1 (centres undefined) | 16 | -1 | -2 | -4 | 23* | -2 | -3
O=C(/C=C/c1ccccc1)NC(=S)NNC(=O)Cc1cccs1 | 15 | -1 | 17 | 18 | 24* | 17* | -4
O=C(Nc1nnc(-c2ccccc2Cl)o1)c1nc2ccccc2s1 | 0 | 0 | 9 | 9 | 40* | 31* | -1
Cc1nn(CCc2nn[nH]n2)c2nc(-c3ccc(C4CCCCC4)cc3)cc(C(F)(F)F)c12 | 2 | 5 | 2 | 28 | 18* | 26* | 3
CCCCN(C)S(=O)(=O)c1ccc(C(=O)Nc2nnc(CSC)o2)cc1 | 17 | 1 | -4 | 8 | 24* | 23* | -2
CC(=O)c1c(C)[nH]c(C(=O)CN2C(=O)NC(C)(CCC(C)C)C2=O)c1C (centres undefined) | 12 | 0 | 0 | -4 | -5 | x | x
Cc1nn(-c2ccccc2)c2sc(C(=O)NNC(=O)COc3ccccc3)cc12 | -10 | 1 | -10 | 6 | 23* | 22* | 0
C=CCOC(=O)COc1ccc2c3c(c(=O)oc2c1)CCCC3 | x | x | 2 | -13 | x | x | x
Cc1cn([C@H]2C[C@H](O)[C@@H](CNCc3ccc(CN(C)S(C)(=O)=O)o3)O2)c(=O)[nH]c1=O | x | x | 8 | -2 | x | x | x
CCCCC(=O)NC(c1ccc(N(CC)CC)cc1)c1ccc2cccnc2c1O (centres undefined) | 13 | 4 | 19 | 10 | 35* | 24* | -5
N#C/C(=C(/O)c1ccc(Cl)c([N+](=O)[O-])c1)c1nc2ccccc2[nH]1 | 16 | 4 | -4 | -3 | 20* | 14 | -1
CCNC(=O)C1(C)CCN1CCC(=O)c1ccc(C)cc1 (centres undefined) | x | x | 3 | -2 | x | x | x
COc1cc(/C=N/NC(=O)c2ccccc2O)ccc1OCC(=O)Nc1ccccc1 | 5 | 3 | 40 | 7 | 18* | 16* | -8
SMILES | PREPL inhibitor | PP5 inh | Rpn11 inh | NadD block | PP1 inh | PP1 inh confirm | PP5 inh counter
C=CCN1C(=O)N/C(=C/c2ccc(N3CCOCC3)o2)C1=O | 5 | 3 | x | x | -2 | x | x
COc1ccc(N2C3=C(CC4=C2CCCC4=O)C(=O)CCC3)cc1 | 11 | 0 | -29 | 25 | 34* | 3 | 4
Cc1ccc(C(C(=O)NC2CCCCC2)N(Cc2ccccc2)C(=O)Cc2c[nH]c3ccccc23)o1 (centres undefined) | 16 | 4 | 5 | 6 | 8 | x | x
NC(=O)CC(NC(=O)Cc1ccc(Br)cc1)c1ccc(N2CCC(Br)CC2)c([N+](=O)[O-])c1 (centres undefined) | 13 | 0 | -1 | -4 | 27* | 16* | -4
COc1ccccc1/C=C1\SC(=S)N(C(C(=O)O)c2ccccc2)C1=O (centres undefined) | -9 | 0 | -5 | -3 | 5 | x | x
COc1ccccc1-c1ccc([C@@H]2C[C@H]3[C@@H](CN2)CON3C)cc1 | x | x | 7 | 6 | x | x | x
CCc1ccc(NC(=O)Cn2ncc3c4ccccc4n(C)c3c2=O)cc1 | -7 | -3 | 8 | 4 | 24* | 22* | -5
CC(C)C[C@@H](CN1CCCC1CN1C(=S)NC[C@@H]1Cc1ccccc1)N1C[C@H](Cc2ccc(O)cc2)N(CC2CCCCC2)C1=S (some centres undefined) | x | x | x | 29 | x | x | x
Clc1cccc(Cc2c(-c3cccc(Cl)c3)nc3ccc(Br)cn23)c1 | x | x | 19 | 16 | x | x | x
CN1[C@@H](Cc2ccccc2)COc2cc(N3CCSCC3)ccc2S1(=O)=O | x | x | x | 3 | x | x | x
O=C(NCc1ccccc1)c1nc2c(nnn2Cc2cccc(Cl)c2)c(=O)[nH]1 | 6 | -3 | 1 | 17 | 21* | 14 | -3
CCCCc1cc(=O)oc2cc(OC(C)C(=O)NCC3CCC(C(=O)O)CC3)c(Cl)cc12 (centres undefined) | -5 | 2 | 7 | 5 | 54* | -3 | -4
Oc1c(CN2CCN(c3ccccn3)CC2)cc(Cl)c2cccnc12 | 34 | 3 | 31 | -1 | 26* | 30* | -5
c1cc2c3c(cccc3c1)NC1(CCCCC1)N2 | 20 | 1 | 2 | 36* | 26* | 10 | 18*
CCc1ccc(-c2cc(C(=O)N/N=C/c3c[nH]c4ccccc34)[nH]n2)cc1 | 38 | 8 | 4 | 21 | 3 | x | x
FC(F)(F)c1ccc(C2[C@H]3CN(Cc4cccnc4)[C@H](c4ccccc4)C34CC2(c2cccnc2)C4)cc1 (some centres undefined) | 6 | 5 | 18 | 12 | 19* | 7 | -1
NC(=O)CC(NC(=O)Cc1cccc2ccccc12)c1ccc(NCC2CC2)c([N+](=O)[O-])c1 (centres undefined) | 19 | 0 | 19 | -1 | -1 | x | x
C=CCOC(=O)C1=C(C)NC(SCC(=O)Nc2nccs2)=C(C#N)C1c1ccc(Cl)cc1 (centres undefined) | -18 | 1 | 10 | 16 | 23* | 7 | 3
O=C(CSc1nnc(Nc2ccccc2F)s1)NCc1ccco1 | x | x | -18 | 6 | x | x | x
O=C(COC(=O)/C=C/c1ccc(F)cc1)Nc1nnc(-c2ccccc2)o1 | 16 | 4 | -5 | 13 | 18* | 28* | -8
COc1ccc(Cn2c(N)c(C#N)c3nc4ccccc4nc32)cc1 | 7 | 2 | 33 | -2 | 1 | x | x
CN(C)CCC(C(=O)c1ccccc1)c1cccnc1 (centres undefined) | x | x | 2 | -3 | x | x | x
CC(C)(C)NC(=O)N1CCN(c2nc(-c3ccccc3)ns2)CC1 | 5 | 1 | 3 | -8 | 53* | 0 | -2
Cn1c2ccccc2c2cnn(CC(=O)Nc3ccc(Cl)cc3)c(=O)c21 | -10 | 1 | 10 | -6 | 18* | 14 | 0
